# Results as given in PubChem BioAssay (NCATS).
# Results filed as inconclusive are left out. Activity calls are given as the source filed them. Unless noted, calls come from the whole dose curve; as a rule, active = well fitted curve in the direction sought with a large enough effect; inconclusive = small, poorly fitted or top-dose-only effect, or another doubt; inactive = no such curve, though single readings can be large; an effect the other way counts as inactive or inconclusive.
# System: not listed separately
# Assay: Primary redox qHTS assay for identification of artifact compounds. (AID 1845223);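 note: 0% = DMSO and 100% = reference compound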
# Conditions: Amplex Red/HRP redox cycling with DTT, fluorescence; series mostly up to 53.8 µM; redox activity (% of DA3003): at the top concentration
# Summary of the method: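 Redox-cycling detection via DTT (250 uM final) oxidation coupled to Amplex Red (25 uM)/HRP (250 mU/mL) in HBSS. 15 min preincubation plus 30 min after DTT, room temperature. Ex/Em 525/598 nm; 4-parameter Hill fit against DMSO and 10 uM DA3003.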
row,Compound,redox activity (% of DA3003)
1,OCC(Cc1ccccc1)Nc1nc(Oc2ccc3c(c2)CCC3)nc2c1ncn2Cc1ccc(-c2ccccc2)cc1 (configuration not stated),-1.02% (inactive)
2,Cc1[nH]c(/C=C2\C(=O)Nc3ccc(F)cc32)c(C)c1C(=O)NC[C@H](O)CN1CCOCC1,13.7% (inactive)
3,O=C1c2c(O[C@@H]3O[C@H](CO)[C@@H](O)[C@H](O)[C@H]3O)cc(O)cc2OC1(O)Cc1ccc(O)cc1 (some centres not stated),-6.07% [at 25.6 µM] (inactive)
4,CCCCn1c(-c2ccccc2)nc(-c2ccccc2)c1CN(Cc1ccc2c(c1)OCO2)Cc1ccc2c(c1)OCO2,-3.44% (inactive)
5,Cc1ccc(C2(COC(=O)C(C)C)CO2)c(OC(=O)C(C)C)c1 (configuration not stated),-13.3% (inactive)
6,CCC(C)n1cc(C)c2c(C(=O)NCc3c(C)cc(C)[nH]c3=O)cc(-c3ccc(N4CCNCC4)nc3)cc21 (configuration not stated),8% (inactive)
7,Cn1nccc1Nc1nccc(-c2ccn([C@H](CO)c3ccc(Cl)c(F)c3)c(=O)c2)n1,17.4% (inactive)
8,COc1cc2ncnc(Oc3cccc(NC(=O)Nc4cc(C(C)(C)C(F)(F)F)on4)c3)c2cc1OC,-10.4% (inactive)
9,CC1(C)CC[C@]2(C(=O)OC3OC(CO)C(O)C(O)C3O)CC[C@]3(C)C(=CCC4[C@@]5(C)CC[C@H](OC6OC(C(=O)O)C(O)C(O)C6O)C(CO)(CO)C5CC[C@]43C)[C@@H]2C1 (some centres not stated),7.5% [at 11.5 µM] (inactive)
10,Nc1ncnc2c1ncn2[C@@H]1O[C@H](CO)C[C@H]1O,-0.604% (inactive)
11,O=[N+]([O-])c1ccc(-[n+]2nc(-c3ccccc3)nn2-c2ccc(I)cc2)cc1,-6.15% (inactive)
12,O=C(NC(NC(=S)Nc1ccc(F)c([N+](=O)[O-])c1)C(Cl)(Cl)Cl)C(c1ccccc1)c1ccccc1 (configuration not stated),-1.24% [at 25.6 µM] (inactive)
13,Cc1ccc(C(=O)N2CCN(c3ccc([N+](=O)[O-])cc3)CC2)cc1Cl,-3.04% (inactive)

# System: not listed separately
# Assay: qHTS drug screen for cell cycle checkpoint inhibitors in PARPi-resistant BRCA-mutant ovarian cancer cell lines. (AID 1963452; calls by dose curve)
# Conditions: PEO1/OlaR viability, CellTiter-Glo luminescence, 96 h; stronger effect = lower value
# Summary of the method: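 PEO1, PEO4 and PEO1/OlaR ovarian cancer cells, 600 per well, exposed 96 h at 37C to a dilution series. Viability read by CellTiter-Glo luminescence, normalized to DMSO and empty wells; activity summarized as Z-AUC.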
row,Compound,Z-AUC
1,COc1cc([C@@H](CC(=O)O)c2ccc(C)c(CN3C[C@@H](C)Oc4ccccc4S3(=O)=O)c2)cc2nnn(C)c12,1.24 (inactive)
2,O=C(NNc1ccccc1)c1ccncc1,1.21 (inactive)
3,Cc1[nH]c(/C=C2\C(=O)Nc3ccc(F)cc32)c(C)c1C(=O)NC[C@H](O)CN1CCOCC1,-1.33 (inactive)
4,CCN(CCCOc1ccc2c(Nc3cc(CC(=O)Nc4cccc(F)c4)[nH]n3)ncnc2c1)CCOP(=O)(O)O,1.19 (inactive)
5,Cn1nccc1Nc1nccc(-c2ccn([C@H](CO)c3ccc(Cl)c(F)c3)c(=O)c2)n1,-0.731 (inactive)
6,COc1cc2ncnc(Oc3cccc(NC(=O)Nc4cc(C(C)(C)C(F)(F)F)on4)c3)c2cc1OC,0.198 (inactive)
7,Nc1ncnc2c1ncn2[C@@H]1O[C@H](CO)C[C@H]1O,1.48 (inactive)

# Same assay, conditions: PEO1/OlaR viability, CellTiter-Glo luminescence, 96 h; measured here: PEO1 parental Z-AUC; stronger effect = lower value
row,Compound,Z-AUC
1,COc1cc([C@@H](CC(=O)O)c2ccc(C)c(CN3C[C@@H](C)Oc4ccccc4S3(=O)=O)c2)cc2nnn(C)c12,0.171
2,O=C(NNc1ccccc1)c1ccncc1,0.257
3,C[C@@H]1COCCN1c1cc(C2(S(C)(=N)=O)CC2)nc(-c2ccnc3[nH]ccc23)n1 (some centres not stated),-1.94
4,Cc1[nH]c(/C=C2\C(=O)Nc3ccc(F)cc32)c(C)c1C(=O)NC[C@H](O)CN1CCOCC1,0.846
5,CCN(CCCOc1ccc2c(Nc3cc(CC(=O)Nc4cccc(F)c4)[nH]n3)ncnc2c1)CCOP(=O)(O)O,0.684
6,Cn1nccc1Nc1nccc(-c2ccn([C@H](CO)c3ccc(Cl)c(F)c3)c(=O)c2)n1,-0.241
7,COc1cc2ncnc(Oc3cccc(NC(=O)Nc4cc(C(C)(C)C(F)(F)F)on4)c3)c2cc1OC,0.387
8,Nc1ncnc2c1ncn2[C@@H]1O[C@H](CO)C[C@H]1O,0.932

# Same assay, conditions: PEO1/OlaR viability, CellTiter-Glo luminescence, 96 h; measured here: PEO4 Z-AUC; stronger effect = lower value
row,Compound,Z-AUC
1,COc1cc([C@@H](CC(=O)O)c2ccc(C)c(CN3C[C@@H](C)Oc4ccccc4S3(=O)=O)c2)cc2nnn(C)c12,-0.282
2,O=C(NNc1ccccc1)c1ccncc1,0.154
3,C[C@@H]1COCCN1c1cc(C2(S(C)(=N)=O)CC2)nc(-c2ccnc3[nH]ccc23)n1 (some centres not stated),-1.89
4,Cc1[nH]c(/C=C2\C(=O)Nc3ccc(F)cc32)c(C)c1C(=O)NC[C@H](O)CN1CCOCC1,0.0211
5,CCN(CCCOc1ccc2c(Nc3cc(CC(=O)Nc4cccc(F)c4)[nH]n3)ncnc2c1)CCOP(=O)(O)O,0.183
6,Cn1nccc1Nc1nccc(-c2ccn([C@H](CO)c3ccc(Cl)c(F)c3)c(=O)c2)n1,-0.296
7,COc1cc2ncnc(Oc3cccc(NC(=O)Nc4cc(C(C)(C)C(F)(F)F)on4)c3)c2cc1OC,0.555
8,Nc1ncnc2c1ncn2[C@@H]1O[C@H](CO)C[C@H]1O,0.673

# System: CRL-7250
# Assay: Cytotoxic Profiling of Annotated Libraries Using Quantitative High-Throughput Screening (AID 1296008); note: nearly all actives have a fitted effect of over 60% in size; note: potency is the fitted concentration of half-maximal effect; for max response: % is set by controls: 0 for no effect and ±100 for the full control effect
# Conditions: Five cell lines viability, CellTiter-Glo ATP luminescence, 48-72 h; max response: stronger effect = lower value
# Summary of the method: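 Cytotoxicity was measured as CellTiter-Glo ATP luminescence, read after 10 min at room temperature. Compound treatment of the cells lasted 48 or 72 hr at 37 degrees Celsius in a qHTS format.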
Compound,Potency,max response,outcome
CC1OC2OC3C(OCC(O)C3O)OC(=O)C34CCC(C)(C)CC3C3=CCC5C6(C)CC(O)C(OC7OC(CO)C(O)C(O)C7OC7OCC(OC(=O)CC(C)(O)CC(=O)OC1C(OC1OCC(O)C(O)C1O)C2O)C(O)C7O)C(C)(CO)C6CCC5(C)C3(C)CC4O (configuration not stated),7.96 µM (active),–,–
CCOC(=O)c1cnn(-c2ccc(NC(=O)C(Cl)=C(Cl)Cl)cc2)c1C(F)(F)F,20.6 µM (active),–,–
COc1ccc(Cl)cc1[C@@]1(F)C(=O)Nc2cc(C(F)(F)F)ccc21,–,-2.43% (inactive),–
Cc1ccc2c(Nc3ccc(Cl)cc3)nccc2c1Nc1ncccc1-c1ncnc2nc[nH]c12,14.6 µM (active),–,–
CCN(CC)c1ccc(C(=C2C=CC(=[N+](CC)CC)C=C2)c2cc(S(=O)(=O)O)ccc2S(=O)(=O)[O-])cc1,5.31 µM (active),–,–
COc1ccccc1-c1cc(Nc2cccc(CS(N)(=O)=O)c2)ncn1,16.4 µM (active),–,–
Cn1cnc(-c2nccc3c(=O)[nH]c(OCCCC(F)(F)F)nc23)c1,5.8 µM (active),–,–
Cc1[nH]c(/C=C2\C(=O)Nc3ccc(F)cc32)c(C)c1C(=O)NC[C@H](O)CN1CCOCC1,6.51 µM (active),–,–
Cn1nccc1Nc1nccc(-c2ccn([C@H](CO)c3ccc(Cl)c(F)c3)c(=O)c2)n1,–,–,inactive
CC1(C)CC[C@]2(C(=O)OC3OC(CO)C(O)C(O)C3O)CC[C@]3(C)C(=CCC4[C@@]5(C)CC[C@H](OC6OC(C(=O)O)C(O)C(O)C6O)C(CO)(CO)C5CC[C@]43C)[C@@H]2C1 (some centres not stated),2.46 µM (active),–,–
CC(=O)N1c2ccc(-c3ccc(C(=O)O)cc3)cc2C(Nc2ccc(Cl)cc2)CC1C (configuration not stated),1.03 µM (active),–,–
